Molecules are shown by their SMILES. Hit rate of the full screen: of about 300,000 compounds, about 37,000 (12%) were called active. Shown is part of a subset that was picked to be rich in actives. A number with no mark means an inactive call. Rule as the data show it: active = max response mostly above about 13% (no sharp cut-off); inactive = mostly below about 14%.

The experiment is described as follows: Cycloheximide Counterscreen for Small Molecule Inhibitors of Shiga Toxin. Also: read at 38.3 µM for the half of the compounds with a filed dose; 0% is about no effect. The following applies: cell reporter, cycloheximide protein synthesis inhibition counterscreen; active compounds read high.
As to `COc1cc(/C=C(/NC(=O)c2ccccc2)C(=O)Nc2cccc(O)c2)c([N+](=O)[O-])cc1OC`, the max response was -3.43%.
The same measure for `COC(=O)C1CCCCN1C(=O)c1ccc(OC2CCN(C(C)=O)CC2)c(OC)c1` (stereo unspecified): -4.09%; for `CC1CN(CC(=O)NC(C)c2ccccc2)CC(C)O1` (stereo unspecified): -1.49%.
With `COc1cccc(NS(=O)(=O)c2ccc(-c3coc(C)n3)cc2)c1` the figure was 15.9%.
On to `CCOc1ccc(NC(=O)Nc2ccc(N(C)C(C)=O)cc2)cc1`, for which the max response was -1.58%.
With `Cc1ccc(/C=N/NC(=S)Nc2cccc(S(=O)(=O)N(C)C)c2)o1` the figure was 11.3%.
For `O=C(Nc1cccc(NC(=O)c2ccccc2[N+](=O)[O-])c1)c1ccccc1Cl`, the max response was -2.59%.
`O=C(Nc1ccc(F)cc1)C1CCCN(S(=O)(=O)c2ccc(-n3cnnn3)cc2)C1` (stereo unspecified): the max response was -0.989%.
With `COc1ccc(-c2noc(C(C)NS(=O)(=O)c3ccc(NC(C)=O)cc3)n2)cc1` (stereo unspecified) the figure was -8.48%; with `Cc1ccnc(NS(=O)(=O)c2ccc(NC(=O)c3oc4ccc(F)cc4c3C)cc2)n1`, -2.51%.
The same measure for `CN(C)CCN(C(=O)C1CCCCC1)c1nc2cc3c(cc2s1)OCO3`: 15.2%; for `CN(C(=O)COc1ccccc1)c1nnc(-c2ccncc2)s1`: -3.07%.
With `O=C(/C=C/c1ccc(Cl)c([N+](=O)[O-])c1)c1ccc(O)cc1` the figure was 11.3%.
For `C/C(=N/NC(=S)Nc1ccccc1)c1ccc2c(c1)OCO2`, the max response is 33.6% (active).
With `Cn1c(N)c(C(=O)COC(=O)/C=C/c2ccc(OC(F)F)cc2)c(=O)n(C)c1=O` the figure was 9.63%; with `COc1ccc(C)cc1S(=O)(=O)NCCc1ccccc1`, -1.77%; with `O=C(O)c1ccccc1C(=O)NC1=NN(c2ccccc2)CC1`, -1.86%.
With `O=C(O)c1ccc(N=NN2CCOCC2)cc1` the figure was 39% (active); with `CCCCN1C(=O)/C(=C2/C=CC=CN2C)SC1=S`, 18.7% (active); with `O=C(CC(NC(=O)c1ccccc1)c1ccccc1)Nc1ccc(F)c(F)c1` (stereo unspecified), 1.73%.
`CCOC(=O)C1CCN(C(=O)CN2C(=O)c3cccnc3Oc3ccc(C)cc32)CC1`: the max response was -3.81%.
Take `COc1ccc(CN2CCCC(C(=O)c3ccc(Cl)cc3)C2)cc1Cn1cncn1` (stereo unspecified): the max response was -7%.
With `CCOc1ccc(NC(=O)CCC(=O)NNC(=O)NC2CCCCC2)cc1` the figure was -3.92%; with `O=C(Nc1cccc([N+](=O)[O-])c1)Nn1cnnc1`, 3.77%; with `CC(NC(=S)Nc1ccc(OC(F)F)cc1)c1ccc(F)cc1` (stereo unspecified), 1.93%.
With `COc1ccc(CCNC(=O)CCNS(=O)(=O)c2cc(Br)cnc2N)cc1OC` the figure was 13.2%.
